High-throughput results: PubChem BioAssay, NMMLSC
Autofluor counter = flagged as autofluorescent in microsphere protease counterscreen | 3.1% of 360,000 active | fluorescence intensity (concentration not given with the values) | compound autofluorescence counterscreen, microsphere flow cytometry; stronger effect = higher value | AID 624483; in the data active means fluorescence intensity above about 16000; inconclusive means no clear call, values can overlap the other calls
BoNT-F LC inh = BoNT/F light chain protease inhibitors, primary screen, biochemical, flow cytometry, MLPCN library. Botulinum neurotoxin type F light chain protease (Clostridium botulinum). Multiplex microsphere protease cleavage assay. inhibition, % at 10 µM. 0.22% of 360,000 active. AID 588497, 2011; in the data active means inhibition above about 35%, passing the limit was not always enough; inconclusive means no clear call, values can overlap the other calls; further: plate controls were buffer without enzyme for full effect and enzyme alone for no effect
BoNT-A LC inh2 = BoNT/A light chain protease inhibitors, primary screen, biochemical, flow cytometry, MLPCN library; multiplex microsphere protease substrate cleavage; AID 588499, 2011; 0.17% of 360,000 active; inhibition, % at 10 µM; in the data active means inhibition above about 30%; inconclusive means no clear call, values can overlap the other calls; further: plate controls were buffer without enzyme for full effect and enzyme alone for no effect
Anthrax LF inh2 = Bacillus anthracis LF protease inhibitors, primary screen, biochemical, multiplex microsphere, MLPCN library; multiplex microsphere protease cleavage assay; inhibition, % at 10 µM; 0.12% of 360,000 active; AID 588501, 2011; in the data active means inhibition above about 30%; inconclusive means no clear call, values can overlap the other calls; further: plate controls were buffer without enzyme for full effect and enzyme alone for no effect
BoNT-A LC CP1 = BoNT/A light chain protease inhibitors, confirmation, biochemical, flow cytometry, cherry pick 1; 3% of 720 active; inhibition, % at 10 µM; multiplex microsphere protease assay; shares compounds with BoNT-F LC inh; in the data active means inhibition above about 32%
BoNTF LC inh 1 = BoNT/F light chain protease inhibitors, confirmation, biochemical, flow cytometry, cherry pick 1; shares compounds with BoNT-F LC inh; inhibition, % at 10 µM; 720 tested, under 10 active; multiplex microsphere protease cleavage assay
LF protease CP1 = Bacillus anthracis LF protease inhibitors, confirmation, biochemical, multiplex microsphere, cherry pick 1 | AID 602142, 2011 | shares compounds with BoNT-F LC inh | multiplex microsphere protease cleavage assay | 720 tested, under 10 active | inhibition, % at 10 µM
The depositor's hits bear a star; ? = inconclusive; . = no result shown. Rows were chosen to be rich in hits. Some 3.5% of all compounds tested hit in one or more screens of this group. Unless noted, how the calls were made is not given here.

SMILES | Autofluor counter | BoNT-F LC inh | BoNT-A LC inh2 | Anthrax LF inh2 | BoNT-A LC CP1 | BoNTF LC inh 1 | LF protease CP1
COc1ccc(Cl)cc1NC(=O)Cn1c(C)csc1=O | 3647 | -4.3 | -0.5 | -0.2 | . | . | .
Cc1ccc(-n2c(=O)c3sccc3n(CC(=O)N3CCCC3)c2=O)cc1 | 9658 | 0.8 | -0.6 | 0.9 | . | . | .
COc1ccc(C)cc1N(CC(=O)N1CCOCC1)S(C)(=O)=O | 4074 | 35.7* | -3.0 | 14.0 | -0.1 | 0.0 | -4.9
O=C(Cn1cnc2sc(-c3ccccc3)cc2c1=O)NCc1ccccc1 | 9905 | -1.0 | -0.3 | 0.0 | . | . | .
O=c1[nH]cc(NCCNc2ncc(C(F)(F)F)cc2Cl)c(=O)[nH]1 | 2120 | 0.0 | -0.1 | -0.4 | . | . | .
CC(C)Nc1ncnc2c1ncn2[C@H]1CN(CCN2CCOCC2)C[C@@H](CO)O1 | 2912 | 2.4 | 0.0 | -0.6 | . | . | .
CCCC1(C(=O)OC)NC(c2ccc(OC)cc2OC)C2C(=O)N(c3cccc(C(C)=O)c3)C(=O)C21 (stereo not drawn) | 3489 | 14.8 | -0.2 | 3.9 | . | . | .
CN1CCN2c3ccccc3CC3(C(=O)N(C)C(=O)N(C)C3=O)C2C1 (stereo not drawn) | 3652 | ? | ? | -8.0 | . | . | .
CCC(C)c1cc(S(=O)(=O)N2CCOCC2)ccc1OC (stereo not drawn) | 3252 | 43.7* | 2.0 | 1.7 | -1.2 | -3.6 | -2.6
Cc1cc2cc(C)c3nnc(SCc4ccccn4)n3c2cc1C | 2520 | -1.0 | 0.5 | -3.2 | . | . | .
O=C(O)CS(=O)(=O)CC(=O)NCc1cccc(C(F)(F)F)c1 | 2638 | 49.8* | 4.2 | 1.6 | 0.5 | -6.5 | -2.4
COc1cccc(CN2C(=O)CCC2(C)C(=O)NC2CCCCC2)c1 (stereo not drawn) | 4481 | -6.9 | 0.3 | -6.7 | . | . | .
Cc1[nH]c2ccc(Br)cc2c(=O)c1CN1CCCCC1 | 8167 | 51.6* | ? | -26.0 | -1.5 | -5.7 | -1.7
Cc1cccn2c(=O)nc(SCC(=O)N3CCC(C)CC3)nc12 | 6131 | -7.8 | -0.4 | 2.9 | . | . | .
Cc1cc(C)n2nc(SCc3c(F)cccc3Cl)nc2n1 | 2833 | 0.5 | 1.2 | 17.6 | . | . | .
CCCS(=O)(=O)NCc1ccc2c(c1)cc(C)n2C | ? | -41.4 | 69.3* | 3.4 | 1.4 | -13.8 | -2.4
O=C(Nc1ccc(Oc2cccnc2)cc1)c1ccc([N+](=O)[O-])cc1 | 2603 | -1.8 | -0.2 | -1.5 | . | . | .
O=C(Nc1nnc(SCc2ccccc2Cl)s1)C1COc2ccccc2O1 (stereo not drawn) | 3752 | -5.3 | 0.6 | 1.3 | . | . | .
Cc1cc(-c2nnc(SCC(=O)Nc3ccccc3)n2C)no1 | 4305 | ? | ? | 31.8* | 0.6 | 0.5 | 7.5
COc1ccc(-c2noc(CCC(=O)NCC3CCCO3)n2)cc1OC (stereo not drawn) | 5897 | -2.5 | -0.5 | 1.6 | . | . | .
Cc1ccc(NC(=O)CCc2ccc(C)o2)c(Br)c1 | 3907 | 90.9* | 3.4 | -12.4 | -0.1 | -2.2 | -2.8
Cc1cccnc1NC(=O)CSc1nnc(CNC(=O)c2cccc([N+](=O)[O-])c2)n1C | 5592 | 2.4 | 0.4 | 2.0 | . | . | .
O=C(CCn1ccnc1)Nc1ccc2ccccc2c1 | 4229 | 37.5* | 6.7 | 0.6 | 0.4 | -3.4 | -0.9
CCCCN(C)C(=O)c1cc2cc3ccc(OC)cc3nc2s1 | 3426 | -4.1 | 1.0 | -6.6 | 0.2 | -1.7 | -0.4
COC(=O)c1ccccc1NC(=O)CCn1c(=O)oc2ccccc21 | 4008 | -2.0 | 4.0 | 2.8 | . | . | .
SMILES | Autofluor counter | BoNT-F LC inh | BoNT-A LC inh2 | Anthrax LF inh2 | BoNT-A LC CP1 | BoNTF LC inh 1 | LF protease CP1
Cc1ccc(CSC2=Nc3ccccc3C3=NC(=O)CN23)cc1 | 4461 | 35.5* | 4.5 | -8.2 | -0.2 | -2.5 | 1.9
Cc1ccc(C(=O)Nc2scc(-c3ccccc3)c2C(=O)O)cc1 | 3585 | 36.2* | 5.0 | 11.1 | -0.2 | -4.0 | 6.5
CCOc1ccccc1NC(=O)NC(C)c1ccc2c(c1)OCO2 (stereo not drawn) | 5918 | 10.4 | -1.8 | 0.2 | . | . | .
COc1ccc([N+](=O)[O-])cc1NC(=O)c1ccc(C)o1 | 2526 | 0.8 | 0.0 | 1.1 | . | . | .
Cn1c(Cc2cccs2)nnc1SCC(=O)N1CCCc2ccccc21 | 4080 | -14.6 | 0.6 | -0.3 | . | . | .
CCC(CC)C(=O)NCc1ccc2c(c1)cc(C)n2C | 3772 | -37.0 | 32.0* | -1.3 | 1.7 | -4.6 | -1.9
CCN(CCCNC(=O)CN1C(=O)COc2ccccc21)c1ccccc1 | 5098 | 20.8 | 30.5* | 34.8* | 0.7 | -3.1 | -4.2
COc1ccc(CCNC(=O)C2CCN(S(=O)(=O)N3CCOCC3)CC2)cc1OC | 11415 | 36.5* | 4.1 | 0.5 | -1.5 | 2.8 | -1.3
COc1ccc(CNC(=O)C2CCN(C(=O)c3ccc(-c4ccccc4)cc3)CC2)cc1 | 3412 | -20.9 | -1.1 | 31.9* | 0.5 | -5.1 | 0.4
CSc1ncc(Cl)c(C(=O)Nc2nnc(SC)s2)n1 | 4499 | 9.9 | 0.9 | -2.2 | . | . | .
CC(=O)c1cnn(-c2c(Cl)cc(Cl)cc2Cl)c1C | 2937 | 38.3* | 0.3 | 6.0 | -1.6 | -2.1 | -3.7
O=C(CCn1cccn1)N1CCCC(Nc2ccc(F)c(F)c2)C1 (stereo not drawn) | 2831 | -6.1 | 0.5 | -0.4 | . | . | .
O=c1[nH]c(=O)n(-c2ccc(F)cc2)c2c1C(C(F)(F)F)(C(F)(F)F)N=C(c1ccc(F)cc1)N2 | 2529 | -7.0 | 0.0 | -2.3 | . | . | .
COc1ccc(NC(=S)NN(C)C(=S)Nc2ccc(OC)cc2)cc1 | 2105 | -0.4 | -0.2 | -1.3 | . | . | .
Cn1c(-c2ccc(F)cc2)cnc1NCc1ccc(F)cc1 | 3782 | -2.9 | 0.9 | 0.7 | . | . | .
COc1ccc(NC(=O)CN2C(=O)NC(C)(Cc3ccc(OC)c(OC)c3)C2=O)cc1 (stereo not drawn) | 3745 | -0.1 | 0.0 | 6.5 | . | . | .
COc1cc(CC(NC(C)=O)C(=O)NC2CCN(C(=O)c3ccc(C)cc3)CC2)cc(OC)c1 (stereo not drawn) | 2861 | 42.8* | -0.2 | 4.6 | -0.7 | -5.4 | 0.4
OC(CNC1Cc2ccccc2C1)c1ccccc1 (stereo not drawn) | 2820 | 35.7* | 3.8 | -4.8 | -0.8 | -3.0 | 0.1
CC(C)(C)C(=O)c1sc2nc(-c3cccs3)cc(C(F)(F)F)c2c1N | 7776 | 21.8 | 33.9* | 34.0* | 24.2 | 11.5 | 9.4
CCOC(=O)COc1ccc(S(=O)(=O)N2CCc3ccccc3C2)cc1 | 7783 | -11.6 | -1.1 | -5.5 | . | . | .
O=C(Nc1cccc(-c2cn3cccnc3n2)c1)c1ccco1 | 10527 | -2.2 | -1.4 | -4.4 | . | . | .
